Data as given in PubChem BioAssay AID1159580 (chemical genetic matrix, 2015).
In all, about 5,500 compounds went through this assay and about 2,000 (36%) were called active. Roughly 18% stayed inconclusive and do not appear here. Cut-off read from the data, not from the text of the source: active = normalized growth mostly below about 0.91 (no sharp cut-off); inconclusive = no clear call, values can overlap the other calls; inactive = mostly above about 0.92. The list shows a part of the results.

Test: chemical genetic growth profiling, strain panel (AID 1159580);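 note: tested at 20 µM; growth read once vehicle control cultures reached saturation at 30 °C; 1 = growth at the plate median or of vehicle wells; lower values mean less growth of the strain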
Settings: S. cerevisiae deletion strains, growth OD
[1] = locus YAL013W, strain DEP1, stronger effect = lower value
[2] = locus YBR229C, strain ROT2, stronger effect = lower value
[3] = locus YDL101C, strain DUN1, stronger effect = lower value
[4] = locus YDR150W, strain NUM1, stronger effect = lower value
[5] = locus YEL061C, strain CIN8, stronger effect = lower value
[6] = locus YGR078C, strain PAC10, stronger effect = lower value
[7] = locus YHR030C, strain SLT2, stronger effect = lower value
[8] = locus YHR087W, strain rtc3, stronger effect = lower value
[9] = locus YJL187C, strain SWE1, stronger effect = lower value
[10] = locus YJR043C, strain POL32, stronger effect = lower value
[11] = locus YJR075W, strain HOC1, stronger effect = lower value
[12] = locus YKL190W, strain CNB1, stronger effect = lower value
[13] = locus YLR039C, strain RIC1, stronger effect = lower value
[14] = locus YLR058C, strain SHM2 (second series), stronger effect = lower value
[15] = locus YLR085C, strain ARP6, stronger effect = lower value
[16] = locus YLR262C, strain YPT6, stronger effect = lower value
[17] = locus YML094W, strain GIM5, stronger effect = lower value
[18] = locus YMR219W, strain ESC1, stronger effect = lower value
[19] = locus YMR263W, strain SAP30, stronger effect = lower value
[20] = locus YMR307W, strain GAS1, stronger effect = lower value
[21] = locus YNL153C, strain GIM3, stronger effect = lower value
[22] = locus YNL298W, strain CLA4 (second series), stronger effect = lower value
[23] = locus YNL322C, strain KRE1, stronger effect = lower value
[24] = locus YNR030W, strain Alg12, stronger effect = lower value
[25] = locus YOL006C, strain TOP1, stronger effect = lower value
[26] = locus YPL055C, strain LGE1, stronger effect = lower value
[27] = locus YPL241C, strain CIN2, stronger effect = lower value
[28] = locus YPR135W, strain CTF4, stronger effect = lower value
[29] = locus YCL061C, strain MRC1, stronger effect = lower value
[30] = locus YDL134C, strain PPH21, stronger effect = lower value

Measured: normalized growth

Cc1ccc(Cl)cc1NC(=S)N(CCC#N)/N=C\c1ccc2c(c1)OCO2
inactive: [1] 0.997 | [2] 1 | [3] 1 | [4] 1.02 | [5] 1 | [6] 0.991 | [7] 0.953 | [8] 0.995 | [9] 0.995 | [10] 1 | [11] 1.02 | [12] 0.98 | [13] 0.936 | [14] 1.01 | [15] 0.925 | [16] 0.973 | [17] 0.975 | [18] 1 | [19] 1.03 | [20] 0.853 | [21] 1.02 | [22] 0.981 | [23] 0.989 | [24] 0.974 | [25] 0.998 | [26] 1.04 | [27] 0.985 | [28] 1.1

CCOC(=O)/C(C#N)=C/Nc1ccc2c(c1)OCO2
active: [7] 0.4 | [11] 0.889 | [15] 0.772 | [16] 0.816
inactive: [1] 0.992 | [2] 0.985 | [29] 1.01 | [3] 1.07 | [30] 0.963 | [4] 1 | [5] 0.989 | [6] 0.98 | [8] 0.986 | [9] 0.982 | [10] 0.989 | [13] 0.795 | [14] 0.971 | [17] 1.03 | [18] 0.981 | [19] 0.96 | [20] 0.884 | [21] 1.02 | [22] 0.905 | [23] 0.97 | [24] 0.946 | [25] 0.804 | [26] 0.976 | [27] 0.966 | [28] 0.786

Cc1ccc(S(=O)(=O)N2CCC(N)=N2)cc1
inactive: [1] 1.03 | [2] 0.954 | [29] 1.03 | [3] 1.05 | [30] 0.984 | [4] 1.02 | [5] 0.997 | [6] 1.02 | [7] 1.1 | [8] 1.01 | [9] 0.999 | [10] 1.05 | [11] 1.02 | [12] 1 | [13] 1 | [14] 0.992 | [15] 1.02 | [16] 0.99 | [17] 1 | [18] 0.995 | [19] 1.02 | [20] 0.997 | locus YNL128W, strain TEP1, stronger effect = lower value 1.01 | [21] 1.02 | [22] 1.04 | [23] 1 | [24] 0.992 | [26] 1 | [27] 1 | [28] 1.08

CC(C)(C)NCC(O)COc1cccc2c1CCCC2=O (configuration not stated)
inactive: locus YAL021C, strain ccr4, stronger effect = lower value 0.97 | locus YAL026C, strain drs2, stronger effect = lower value 0.976 | locus YAL030W, strain snc1, stronger effect = lower value 0.985 | locus YBL061C, strain skt5, stronger effect = lower value 0.981 | locus YBR009C, strain hhf1, stronger effect = lower value 1 | locus YBR023C, strain chs3, stronger effect = lower value 0.983 | locus YBR171W, strain sec66, stronger effect = lower value 0.934 | locus YBR231C, strain swc5, stronger effect = lower value 0.98 | locus YBR279W, strain paf1, stronger effect = lower value 0.979 | locus YCL011C, strain gbp2, stronger effect = lower value 0.992 | locus YCL016C, strain dcc1, stronger effect = lower value 1.02 | [29] 0.957 | locus YCL069W, strain vba3, stronger effect = lower value 0.952 | locus YCR088W, strain abp1, stronger effect = lower value 0.981 | locus YDL005C, strain med2, stronger effect = lower value 0.987 | locus YDL040C, strain nat1, stronger effect = lower value 0.978 | locus YDR001C, strain nth1, stronger effect = lower value 0.976 | locus YDR069C, strain doa4, stronger effect = lower value 0.987 | locus YDR137W, strain rgp1, stronger effect = lower value 0.983 | locus YDR159W, strain sac3, stronger effect = lower value 0.967 | locus YDR195W, strain ref2 0.966 | locus YDR297W, strain sur2, stronger effect = lower value 0.981 | locus YDR334W, strain swr1, stronger effect = lower value 0.937 | locus YDR335W, strain msn5, stronger effect = lower value 0.989 | locus YDR392W, strain spt3, stronger effect = lower value 0.992 | locus YEL003W, strain gim4, stronger effect = lower value 0.994 | locus YEL037C, strain rad23, stronger effect = lower value 0.973 | locus YEL061C, strain CIN8 (second series), stronger effect = lower value 0.961 | locus YER015W, strain faa2, stronger effect = lower value 0.981 | locus YER016W, strain bim1, stronger effect = lower value 1.01 | locus YER111C, strain swi4, stronger effect = lower value 0.982 | locus YER155C, strain BEM2 (second series), stronger effect = lower value 0.986 | locus YFR010W, strain ubp6, stronger effect = lower value 0.95 | locus YGL167C, strain pmr1, stronger effect = lower value 0.984 | locus YGL173C, strain kem1, stronger effect = lower value 0.977 | locus YGL227W, strain vid30, stronger effect = lower value 0.964 | locus YGL240W, strain doc1, stronger effect = lower value 0.984 | locus YGL253W, strain hxk2, stronger effect = lower value 0.99 | locus YHR013C, strain ard1, stronger effect = lower value 0.988 | locus YHR027C, strain rpn1, stronger effect = lower value 0.996 | [7] 0.954 | locus YHR079C, strain IRE1, stronger effect = lower value 0.954 | locus YHR142W, strain chs7, stronger effect = lower value 0.986 | locus YJL092W, strain hpr5, stronger effect = lower value 0.99 | locus YJL095W, strain BCK1 (second series), stronger effect = lower value 0.988 | locus YJL095W, strain BCK1, stronger effect = lower value 0.98 | locus YJL115W, strain asf1, stronger effect = lower value 0.959 | locus YJL129C, strain trk1, stronger effect = lower value 0.97 | locus YJL154C, strain vps35, stronger effect = lower value 0.981 | locus YJL164C, strain tpk1, stronger effect = lower value 1 | locus YJL166W, strain qcr8, stronger effect = lower value 0.976 | [9] 0.989 | locus YJR066W, strain TOR1, stronger effect = lower value 0.943 | locus YKL160W, strain elf1, stronger effect = lower value 1.01 | locus YKR026C, strain gcn3, stronger effect = lower value 0.983 | locus YKR091W, strain srl3, stronger effect = lower value 0.986 | locus YLL001W, strain dnm1, stronger effect = lower value 0.985 | locus YLL026W, stronger effect = lower value 0.993 | locus YLL041C, strain sdh2, stronger effect = lower value 1.01 | locus YLR027C, strain aat2, stronger effect = lower value 1.01 | locus YLR113W, strain HOG1, stronger effect = lower value 1.01 | locus YLR221C, strain rsa3, stronger effect = lower value 0.999 | locus YLR258W, strain gsy2, stronger effect = lower value 0.969 | locus YLR262C, strain YPT6 (second series), stronger effect = lower value 0.971 | locus YLR320W, strain mms22, stronger effect = lower value 0.965 | locus YLR342W, strain FKS1, stronger effect = lower value 0.992 | locus YLR357W, strain rsc2, stronger effect = lower value 0.991 | locus YLR370C, strain arc18, stronger effect = lower value 0.984 | locus YLR384C, strain iki3, stronger effect = lower value 0.973 | locus YML120C, strain ndi1, stronger effect = lower value 1.01 | locus YMR058W, strain fet3, stronger effect = lower value 0.982 | locus YMR125W, strain sto1, stronger effect = lower value 0.958 | locus YMR129W, stronger effect = lower value 0.992 | locus YMR205C, strain PFK2, stronger effect = lower value 0.989 | locus YMR231W, strain pep5, stronger effect = lower value 0.983 | locus YNL071W, strain lat1, stronger effect = lower value 0.958 | locus YNL183C, strain NPR1, stronger effect = lower value 0.952 | locus YNL209W, strain ssb2, stronger effect = lower value 0.984 | locus YNL248C, strain rpa49, stronger effect = lower value 0.98 | locus YNL322C, strain KRE1 (second series), stronger effect = lower value 1.01 | locus YNR049C, strain mso1, stronger effect = lower value 0.993 | locus YOR001W, strain rrp6, stronger effect = lower value 0.944 | locus YOR070C, strain gyp1, stronger effect = lower value 0.992 | locus YOR080W, strain dia2, stronger effect = lower value 1 | locus YOR083W, strain WHI5, stronger effect = lower value 1.02 | locus YOR106W, strain vam3, stronger effect = lower value 0.977 | locus YOR231W, strain MKK1, stronger effect = lower value 0.977 | locus YOR265W, strain rbl2, stronger effect = lower value 0.979 | locus YOR270C, strain vph1, stronger effect = lower value 0.95 | locus YOR290C, strain snf2, stronger effect = lower value 1.03 | locus YPL051W, strain arl3, stronger effect = lower value 1.01 | locus YPL078C, strain atp4, stronger effect = lower value 1 | locus YPL106C, strain sse1, stronger effect = lower value 0.975 | locus YPL240C, strain hsp82, stronger effect = lower value 0.996 | locus YPL256C, strain CLN2, stronger effect = lower value 0.969
